Experiment in all cases: NCI-60 one-dose screen, 48 h (100 = growth as untreated, 0 = no growth, -100 = all killed)
Settings in all cases: 10 µM unless noted

The subject of experiment [1] is SK-MEL-2 melanoma.
For experiment [2], the system named is EKVX NSCLC.
Experiment [3] relates to SN12C renal.
In experiment [4] the test system is UO-31 renal.
Experiment [5] deals with TK-10 renal.
Experiment [6] deals with ACHN renal.
Experiment [7] concerns CAKI-1 renal.
For experiment [8], the system named is A498 renal.
The test system of experiment [9] is CCRF-CEM leukemia.
Experiment [10] concerns MOLT-4 leukemia.
In experiment [11] the test system is RPMI-8226 leukemia.
In experiment [12] the test system is OVCAR-8 ovarian.
Experiment [13] relates to OVCAR-5 ovarian.
The subject of experiment [14] is OVCAR-4 ovarian.
Experiment [15] deals with SK-OV-3 ovarian.
Experiment [16] concerns IGROV1 ovarian.
For experiment [17], the system named is OVCAR-3 ovarian.
In experiment [18] the test system is HS 578T breast.
For experiment [19], the system named is NCI/ADR-RES ovarian.

This is part of a sample that, as a whole, favours compounds with a hit. Of some 83,000 tested, about 20% had one in any assay.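 Growth was measured after 48 h exposure to one concentration of compound in 96-well plates. Values under 10 count as active.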 A number with no mark means an inactive call. Activity calls are given as the source filed them.

Regarding `CCN(CC)CCCCNc1ccc(NCCCCN(CC)CC)c2c1C(=O)c1ccccc1C2=O`, the growth in experiment [1] is 105%; in [2], 100%; in [3] it was 84.1%; in [4], 62.3%; in experiment [5] it was 57.8%; in experiment [6], 88.4%. For the same compound, the growth in experiment [7] is 81.5%; in [8], 110%; in experiment [9] it was 78.6%; in [10], 62.9%; in [11] it was 47.8%; in experiment [12] it was 72.9%. The growth was 114% in experiment [13]; 84.1% in [14]; 122% in experiment [15]; 71.8% in experiment [16]; 91.5% in [17]; 101% in [18]. In addition, the growth in [19] was 83.4%.
In the case of `O=C1C(Cl)=C(Cl)C(=O)c2c1nc1n2CCCC1`, the growth was 88.1% in [1]; 95.9% in experiment [2]; 96.5% in [3]; 88.8% in [4]; 60% in experiment [5]; -8.54% (active) in [6]. The growth in experiment [7] is 100%; in experiment [8], 76.2%; in [9], 11.7%; in [10] it was 9.16% (active); in experiment [11], 99.3%; in experiment [12], 100%. In addition, the growth in [13] is 116%; in experiment [14], 117%; in experiment [15], 90.8%; in experiment [16], 104%; in experiment [17], 82.5%; in experiment [18], 105%. The growth in [19] is 93.5%.
`COc1cc2cc(COc3nccc(-c4ccc(Cl)cc4)n3)c(=O)[nH]c2cc1OC`: the growth in [1] is 96.7%; in [2], 91%; in [3], 69.3%; in experiment [4], 67.2%; in experiment [5], 100%; in experiment [6], 102%. The growth is 86.5% in experiment [7]; 76.6% in experiment [8]; -20.5% (active) in [9]; 42.1% in experiment [10]; -28.4% (active) in experiment [11]; 81.3% in experiment [12]. Further, the growth was 96.7% in experiment [13]; 82.5% in experiment [14]; 89.9% in experiment [15]; 79.6% in experiment [16]; 90.4% in experiment [17]; 67.3% in experiment [18]. Moreover, the growth in experiment [19] was 84.2%.
As to `C=C1CCC2C3(C)COC(c4cccc(Cl)c4)OC3CCC2(C)C1/C=C/C1=CCOC1=O` (stereo not drawn), the growth in experiment [1] was 85.6%; in [2], 35.2%; in experiment [3] it was 87.2%; in experiment [4], 38.8%; in [5], 88.3%; in experiment [6], 71.5%. The growth was 70.6% in experiment [7]; 64.5% in experiment [8]; 48.4% in experiment [9]; 33.2% in experiment [10]; 51.8% in experiment [11]; 71.5% in experiment [12]. Further, the growth is 84.3% in [13]; 53.7% in [14]; 78.1% in [15]; 88.9% in experiment [16]; 76.9% in [17]; 96.1% in experiment [18]. For the same compound, the growth in experiment [19] is 44%.
Regarding `COc1ccc(C2Nc3ccccc3-n3cccc32)cc1` (stereo not drawn), the growth in experiment [1] is 92.7%; in experiment [2] it was 68.8%; in experiment [3], 97.4%; in experiment [4], 58.3%; in [5], 100%; in experiment [6] it was 88%. For the same compound, the growth in experiment [7] was 89%; in experiment [8], 93.2%; in [9] it was 104%; in experiment [10], 120%; in [11], 89.4%; in experiment [12] it was 96.6%. Also, the growth is 84.9% in [13]; 93.6% in [14]; 99.9% in experiment [15]; 71.3% in [16]; 96.1% in experiment [17]; 93.2% in [18]. The growth in experiment [19] is 89.9%.
With `NC(N)=Nc1ccc(S(=O)(=O)O)cc1`, the growth in experiment [1] is 107%; in [2], 110%; in experiment [3], 90.8%; in [4], 94.6%; in experiment [5], 108%; in [6], 93%. In addition, the growth is 115% in [7]; 97.8% in experiment [8]; 108% in experiment [9]; 85.2% in [10]; 101% in experiment [11]; 107% in experiment [12]. The growth in experiment [13] was 99.7%; in experiment [14], 95.5%; in experiment [15], 96.7%; in experiment [16], 121%; in experiment [18], 105%; in experiment [19] it was 93.6%.
As for `COCCOc1ccc(-c2nc3ccc(-c4nc5ccc(N6CCN(C)CC6)cc5[nH]4)cc3[nH]2)cc1`, the growth is -76.2% (active) in [1]; 67.9% in experiment [2]; 18.8% in experiment [3]; 79.2% in [4]; 66.4% in experiment [5]; 80.8% in experiment [6]. Also, the growth was 68.6% in [7]; -37.8% (active) in experiment [8]; -2.49% (active) in experiment [9]; 0.928% (active) in experiment [10]; 28.4% in experiment [11]; -39% (active) in experiment [12]. The growth in experiment [13] was 45.3%; in experiment [14], 14.1%; in experiment [16], 28.3%; in experiment [17] it was 2.47% (active); in experiment [18], -3.7% (active); in [19], 100%.
Consider `C[C@@H]1CC[C@@H]2[C@@H]1[C@H](OC(=O)/C=C/c1ccccc1)[C@]1(c3ccccc3)C[C@@H](OC(=O)CO)[C@@]2(C)O1`, for which the growth is 97.7% in [1]; 88.4% in experiment [2]; 21.8% in [3]; -68.1% (active) in [4]; 98.6% in experiment [5]; 4.8% (active) in experiment [6]. In addition, the growth is 15.4% in [7]; -22.3% (active) in experiment [8]; 93% in experiment [9]; 92.1% in experiment [10]; 97.7% in experiment [11]; 54.3% in [12]. Further, the growth in experiment [13] is 99.8%; in [14], 103%; in experiment [16] it was 93.6%; in [17] it was 103%; in [18] it was -20% (active); in experiment [19], 62.1%.
Regarding `CCCNc1nc(SC)nc(-c2cccc(N)c2)c1C#N`, the growth in experiment [1] is 111%; in [2] it was 82.6%; in experiment [3], 90.1%; in experiment [4], 76.8%; in experiment [5], 150%; in [6], 97.7%. The growth was 73% in experiment [7]; 72.4% in experiment [8]; 108% in experiment [9]; 101% in experiment [10]; 103% in [11]; 99.1% in experiment [12]. The growth in experiment [13] was 101%; in experiment [14], 92.4%; in experiment [15], 93.7%; in [16], 92.2%; in experiment [17], 110%; in experiment [18], 93.1%. Also, in experiment [19], the growth was 101%.

The values are drawn from PubChem BioAssay (NCI).
